Sampled rows, rich in hits. Any-hit rate of the full collection: about 9%.
PLK1 PBD block = PLK1 (human) polo-box domain binding inhibition; P53350; Plk1 PBD binding of FITC phosphopeptide, fluorescence polarization; Potency, µM, hits mostly inhibitors; actives 2.8% (n = 360,000); AID 720504; note: series mostly up to about 57 µM; nearly all actives have a fitted effect of over 65% in size
Target sequence (P53350 whole entry, looked up, the tested form may be a part): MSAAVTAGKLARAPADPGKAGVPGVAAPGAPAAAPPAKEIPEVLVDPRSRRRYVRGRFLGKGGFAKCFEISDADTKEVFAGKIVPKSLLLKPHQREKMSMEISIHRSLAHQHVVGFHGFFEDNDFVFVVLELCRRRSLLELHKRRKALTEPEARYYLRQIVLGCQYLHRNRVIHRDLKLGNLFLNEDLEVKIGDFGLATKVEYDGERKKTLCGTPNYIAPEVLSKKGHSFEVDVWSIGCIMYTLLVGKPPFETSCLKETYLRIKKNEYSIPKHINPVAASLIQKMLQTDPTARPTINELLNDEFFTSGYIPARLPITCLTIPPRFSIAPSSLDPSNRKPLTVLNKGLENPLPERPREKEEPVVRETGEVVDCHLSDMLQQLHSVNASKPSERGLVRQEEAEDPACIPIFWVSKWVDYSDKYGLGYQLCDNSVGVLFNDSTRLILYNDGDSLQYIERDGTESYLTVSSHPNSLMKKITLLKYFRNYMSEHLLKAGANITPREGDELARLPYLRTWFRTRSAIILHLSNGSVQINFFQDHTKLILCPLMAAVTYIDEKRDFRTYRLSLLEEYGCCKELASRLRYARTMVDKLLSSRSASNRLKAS
JMJD2A Tudor = blocks the human JMJD2A Tudor domain | O75164 | AlphaScreen JMJD2A-Tudor / H3K4me3 peptide binding | Potency, µM (series often up to 114 µM), hits mostly inhibitors | actives 4.4% (n = 390,000) | AID 504339; note: nearly all actives have a fitted effect of over 50% in size
HP1b binding inh = blocks HP1-beta chromodomain binding to methylated histone tails. AlphaScreen HP1-beta / biotin-H3K9me3 peptide binding. Potency, µM (doses to about 114 µM), actives largely listed as inhibitors. actives 0.56% (n = 390,000); note: nearly all actives have a fitted effect of over 70% in size
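HP1-beta protein (50 nM final) preincubated 30 min at room temperature with biotinylated H3(1-18)K9me3 peptide (50 nM) in PBS pH 7.4, 0.01% Tween-20, then compound added for 30 min. AlphaScreen streptavidin donor/nickel chelate acceptor beads (10 ug/mL final), 30 min dark, luminescence read.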
G9a inh = inhibitors of human histone lysine methyltransferase G9a. Potency, µM (titrated, usually from 102 µM), actives largely listed as inhibitors. Q96KQ7. actives 8.8% (n = 350,000). G9a H3K9 monomethylation, AlphaScreen, 2 h; note: nearly all actives have a fitted effect of over 75% in size
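Enzyme 20 nM + cpd, 15 min RT; add b-H3K9 pep 500 nM / SAM 20 uM; 2 h RT; anti-H3K9me1 Ab 0.5 ug/mL + SA donor / anti-rabbit acceptor beads 20 ug/mL each, 10 min; AlphaScreen read.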
BAZ2B inh = inhibitors of human BAZ2B bromodomain; Q9UIF8; AlphaScreen BAZ2B-H3K14Ac peptide displacement; Potency, µM (top dose mostly 114 µM), usual class: inhibitors; actives 4.4% (n = 360,000); note: nearly all actives have a fitted effect of over 60% in size
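Compounds, titrated to a top concentration of 110 uM, were incubated 30 min at room temperature with preformed BAZ2B/acetyl-K14 H3 peptide complex (50 nM each). Proximity signal was measured by AlphaScreen after 20 min with beads.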
ALOX12 inh = ALOX12 (human) lipoxygenase inhibition; purified 12hLO, xylenol orange hydroperoxide absorbance; Potency, µM (series often up to 108 µM), most hits filed as inhibitors; actives 1.1% (n = 580,000)
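Hydroperoxide product was detected by ferrous iron/xylenol orange as the 573 to 405 nm absorbance ratio. Arachidonic acid at 40 uM (final) was turned over for 30 min at room temperature by 150 nM human 12hLO, pH 7.0 Hepes buffer, after 15 min compound preincubation.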
Large screens that a line does not name were inactive. Calls come from the whole dose curve; as a rule, active = well fitted curve in the direction sought with a large enough effect; inconclusive = small, poorly fitted or top-dose-only effect, or another doubt; inactive = no such curve, though single readings can be large; an effect the other way counts as inactive or inconclusive.

CC(C)CC(=O)N1CCN(Cc2ccc(Br)cc2)CC1	JMJD2A Tudor 20µM, HP1b binding inh inconclusive, G9a inh 32µM, ALOX12 inh inconclusive
O=C(COc1coc(CN2CCN(Cc3ccccc3)CC2)cc1=O)Nc1ccccc1	BAZ2B inh inconclusive
CCOC(=O)c1sc2nc(CSc3ccccc3)nc(N3CCCN(C)CC3)c2c1C	JMJD2A Tudor 14µM, HP1b binding inh inconclusive, G9a inh 45µM, BAZ2B inh 50µM, ALOX12 inh 5.6µM
Cc1ccc(Cn2c(=O)n(CCC(=O)NCc3ccc4c(c3)OCO4)c(=O)c3ccccc32)cc1	none
Cc1cccc(OCCCCn2c(C3CC(=O)N(c4ccccc4Cl)C3)nc3ccccc32)c1 (stereo unspecified)	G9a inh 13µM, BAZ2B inh 50µM (no result: PLK1 PBD block)
O=C(/C=C/c1ccc(F)cc1)c1cc(Br)ccc1O	none
COc1ccc(-c2nnc(-c3cccs3)o2)cc1OC	none
CN1CCc2nc3sc(C(=O)c4ccc(Cl)cc4)c(N)c3cc2C1	ALOX12 inh 35.5µM (no result: PLK1 PBD block, JMJD2A Tudor, HP1b binding inh, G9a inh, BAZ2B inh)
O=C(NC(=S)Nc1cccnc1)c1cccs1	JMJD2A Tudor inconclusive, G9a inh inconclusive, ALOX12 inh inconclusive
CCCCOc1cccc(C(=O)NC(=S)Nc2cccc(C(F)(F)F)c2)c1	ALOX12 inh 32µM
CCOC(=O)Nc1ccc(NS(=O)(=O)c2ccc(C)cc2Cl)cc1	ALOX12 inh 32µM (no result: PLK1 PBD block, JMJD2A Tudor, HP1b binding inh, G9a inh, BAZ2B inh)
O=C(NCc1ccccc1)C1Cc2c(-c3cccc(F)c3)ccnc2O1 (stereo unspecified)	none (no result: JMJD2A Tudor, HP1b binding inh, G9a inh, BAZ2B inh)
O=C(O)c1cccnc1C(=O)N1CCc2c([nH]c3ccccc23)C1C(F)(F)F (stereo unspecified)	JMJD2A Tudor inconclusive, G9a inh 56µM
O=C(N/N=C1/CCS(=O)(=O)c2ccc(F)cc21)c1ccccn1	JMJD2A Tudor 13µM, BAZ2B inh 20µM
CCCn1nc(NS(=O)(=O)c2ccccc2)c2cc3ccccc3nc21	none
C=C1c2ccccc2O[C@H](C(=O)OCC)[C@@H]1CCC(C)C (tested in a mixture with another compound)	none (no result: PLK1 PBD block, JMJD2A Tudor, HP1b binding inh, BAZ2B inh, ALOX12 inh)
COc1cccc(C2NC(=S)N(Cc3ccc(F)cc3)C(C)=C2C(C)=O)c1 (stereo unspecified)	ALOX12 inh 44.7µM (no result: PLK1 PBD block, JMJD2A Tudor, HP1b binding inh, G9a inh, BAZ2B inh)
CNCc1cccc(Oc2ccccc2)c1	none (no result: PLK1 PBD block, JMJD2A Tudor, HP1b binding inh, G9a inh, BAZ2B inh)
CSc1ccc(/C=N/n2c(C)nnc2C)cc1	G9a inh inconclusive
COc1cc(-c2n[nH]c(=S)n2-c2ccc(Br)cc2)cc(OC)c1OC	JMJD2A Tudor 50µM, ALOX12 inh inconclusive (no result: G9a inh)
Cc1ccc2sc(NNC(=O)c3cc(=O)c4ccccc4o3)nc2c1C	JMJD2A Tudor 56µM, HP1b binding inh inconclusive, G9a inh 7.1µM, BAZ2B inh 50µM, ALOX12 inh inconclusive
O=Cc1c(Sc2ccccc2)nc2ccccn2c1=O	PLK1 PBD block 3.36µM
CC(NS(=O)(=O)c1ccccc1)C(=O)NC1CCCC1 (stereo unspecified)	PLK1 PBD block inconclusive
O=C(Cc1ccccc1)N/N=C/c1ccc(OC(=O)/C=C\c2ccco2)cc1	G9a inh inconclusive
C/C(=N\Nc1ccc(C(=O)O)cc1)c1ccc(-n2ccnc2)cc1	G9a inh 13µM
Cc1c(NC(=O)/C(C#N)=C/c2ccc(-c3cc(Cl)ccc3Cl)o2)c(=O)n(-c2ccccc2)n1C	JMJD2A Tudor inconclusive, G9a inh inconclusive, BAZ2B inh inconclusive
O=C(NCc1ccc(Cl)cc1)c1ncn[nH]1	BAZ2B inh 79.4µM
Cc1ccc(NC(=O)Cn2c(CCC(=O)O)ccc2-c2cccs2)cc1	BAZ2B inh inconclusive, ALOX12 inh inconclusive
COc1cc(CNc2cccc(C(=O)O)c2)cc(Br)c1OCC(=O)NC(C)(C)C	none
COC(=O)c1ccccc1Nc1cc(C)nc2nc(C)nn12	PLK1 PBD block 21µM, JMJD2A Tudor inconclusive
COc1ccc(-c2nc(CS(=O)(=O)CC(=O)NC3CCCCC3C)c(C)o2)cc1 (stereo unspecified)	PLK1 PBD block 24µM, JMJD2A Tudor inconclusive
CCCOC(=O)c1c(NC(=O)C(C)Sc2nc(-c3ccccc3)cc(C(F)(F)F)n2)sc(C(=O)N(C)C)c1C (stereo unspecified)	G9a inh 11µM (no result: PLK1 PBD block)
CCCNc1c(NC(=O)Nc2cc(OC)cc(OC)c2)c(=O)oc2ccccc12	none (no result: PLK1 PBD block, JMJD2A Tudor, HP1b binding inh, G9a inh, BAZ2B inh)
COc1ccc(OCC(=O)NNC(=S)NC(=O)C2CC2)cc1	G9a inh 20µM, ALOX12 inh inconclusive
CCOc1ccc(C2=NC(c3cccs3)=Nc3ccc(C(C)C)cc3N2)cc1	JMJD2A Tudor 20µM, G9a inh 10µM, BAZ2B inh 22µM (no result: PLK1 PBD block)
CCCCOc1ccc(NC(=O)Nc2nnc(C)s2)cc1	G9a inh 79µM
CN1CCN(C(c2ccc(Cl)cc2)c2cc(Cl)c3cccnc3c2O)CC1 (stereo unspecified)	PLK1 PBD block 2.4µM, JMJD2A Tudor 40µM, HP1b binding inh inconclusive, G9a inh 2.5µM, BAZ2B inh 32µM, ALOX12 inh 10µM
COc1ccc(S(=O)(=O)CC(=O)c2cc3cc(Br)ccc3oc2=O)cc1	PLK1 PBD block 1.7µM, JMJD2A Tudor inconclusive, G9a inh 25µM, BAZ2B inh 45µM, ALOX12 inh 7.9µM
CCCn1nnc(NC(=O)C(c2ccccc2)c2ccccc2)n1	none
COc1ccc(Cn2c(SCc3ccccc3C)nc3cc(OC)c(OC)cc3c2=N)cc1	G9a inh 40µM, BAZ2B inh inconclusive, ALOX12 inh inconclusive (no result: PLK1 PBD block, JMJD2A Tudor, HP1b binding inh)
O=[N+]([O-])c1ccc(OCc2cccc(COc3ccc([N+](=O)[O-])cc3)n2)cc1	none
Cc1ccc(-c2nn(CCC(=O)O)cc2/C=C\C(=O)c2ccc(Br)cc2)cc1	PLK1 PBD block 38µM, JMJD2A Tudor inconclusive, G9a inh 25µM, BAZ2B inh inconclusive
Cc1cc(C(=O)N2CCC(Oc3ccccc3-c3nc(C4CC4)no3)C2)n[nH]1 (stereo unspecified)	none (no result: PLK1 PBD block, JMJD2A Tudor, HP1b binding inh, G9a inh, BAZ2B inh)
COc1ccc(N2C(=O)c3ccccc3S2(=O)=O)cc1	none
Fc1cccc(C2NN=C(c3ccccc3)S2)c1 (stereo unspecified)	PLK1 PBD block inconclusive, G9a inh inconclusive
